This is part of a sample that, as a whole, favours compounds with a hit. Of some 83,000 tested, about 20% had one in any assay.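 The test compound was applied at a single concentration to cells in 96-well plates for 48 hours, and percent growth was recorded.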 Unmarked numbers belong to inactive results. Calls of active or inactive are those of the source. How the source made its calls: active means growth percent below 10; inactive means the rest.
Tested on: HL-60(TB) leukemia
Assay: NCI-60 one-dose screen, 48 h (100 = growth as untreated, 0 = no growth, -100 = all killed)
Conditions: 10 µM unless noted

Row | SMILES | growth
1 | COc1ccc2nc(NC(=O)Nc3c(F)cccc3F)sc2c1 | 79.1%
2 | Cc1cc2c(-c3nc4ccccn4c3Nc3cccc4ccccc34)c(O)c(O)cc2c(O)c1-c1c(C)cc2c(-c3nc4ccccn4c3Nc3cccc4ccccc34)c(O)c(O)cc2c1O | 28.6%
3 | CCOC(=O)C1=C(C)n2nc(CC#N)c(C#N)c2NC1c1ccc(CC)cc1 (stereo not given) | 115%
4 | NC(N)=N/N=C(/c1ccccc1)c1ccccc1F | -47% (active)
5 | COc1ccc2nc3cc([N+](=O)[O-])ccc3c(NNc3ccccc3)c2c1 | 121%
6 | CNC(=O)c1cccnc1 | 99.5%
7 | COc1nc2ccccc2cc1-c1nc2c(cnn2-c2ccccc2)c(=O)[nH]1 | 11.2%
8 | CCCCCCCCSc1ncnc2c1ncn2CO | 94.5%
9 | CCOC(=O)C1=C(Nc2ccc(OC)cc2)C(N)=NC1=N | 3.35% (active)
10 | O=C1/C(=C/c2cccc([N+](=O)[O-])c2)COc2ccc(O)cc21 | 15.3%
11 | O=C1Nc2c(C(=O)O)cccc2/C1=N/c1n[nH]c(=S)s1 | 79.7%
12 | Cc1ncc(-c2ccnc(Nc3ccc(S(C)(=O)=O)cc3)n2)n1C(C)C | -43.2% (active)
13 | CC(Br)C(Br)c1cc2c(cc1Br)OCO2 (stereo not given) | 97%
14 | Nc1ncnc2c1N=C(c1ccc3c(c1)OCO3)CC(c1ccc(Cl)cc1)N2 (stereo not given) | 88.1%
15 | Cc1cc2c(C)c3cc(C)c(N)cc3nc2cc1N | 19%
16 | OCc1ccccn1 | 102%
17 | Cc1cc(C2(c3cc(C)c(O)cc3C)OS(=O)(=O)c3ccccc32)c(C)cc1O | 87.8%
18 | O=Nc1ccc(O)cc1 | 77%
19 | C=C(C)[C@@H]1CC[C@]2(C(=O)NCCCN(CCC#N)CCC#N)CC[C@]3(C)[C@H](CC[C@@H]4[C@@]5(C)CCC(=O)C(C)(C)[C@@H]5CC[C@]43C)[C@@H]12 | 100%
20 | Cc1cccc2c(=O)c3c(sc12)c(NCCNCCO)nc1ccccc13 | -58.4% (active)
21 | CCOC(=O)C1CCN(c2ccc(N3C[C@@H](CNCc4ccc(C(=N)N)cc4)OC3=O)cc2)CC1 | 101%
22 | O=C(O)/C=C/c1cn(-c2ccccc2)nc1-c1ccc(F)cc1 | 103%
23 | CCCCCCCC/C=C\CCCCCCCCOc1ccc(CC(=O)NCC[N+]2(C)CCCC2)cc1 | -31.6% (active)
24 | CCn1c(SC/C(=N/O)c2ccccc2)nnc1-c1ccccc1 | 103%
25 | CCCCCCCCCCCCCCCCCCOc1ccccc1CC(=O)NCC[N+]1(C)CCOCC1 | -10.6% (active)

Source: PubChem BioAssay (NCI)
